# Laboratory results published in PubChem BioAssay (EPA / NIEHS).
# Values joined by “and” are separate entries in the source; they are usually repeats but may differ in a detail not shown here. Equal values may be shown once. Where a structure was tested more than once in an assay, its records may differ in their call. Active and inactive are the calls of the source. The calls were made as follows: active = hit-call score of the fitted dose curve at least 0.9, where 1 is the maximum; inactive = score below 0.9.
# Tests used:
# [1] = BSK_hDFCGF_Proliferation: Cell Proliferation Assessment in the BioMAP Diversity Plus: hDFCGF Assay (AID 2283059); conditions: primary human foreskin fibroblasts;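 also: curves fitted for both rise and fall of signal versus DMSO baseline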
# Outline: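 Total protein read at 560 nm after 0.1% SRB staining of TCA-fixed human skin fibroblasts, […]. Activity is fitted in both directions relative to DMSO as baseline.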
# [2] = read-out: Macrophage colony-stimulating factor (MCSF), CSF1 (gene 1435); assay: BSK_hDFCGF_MCSF: BioMAP Diversity Plus: hDFCGF Assay for Macrophage colony-stimulating factor (MCSF) Biomarker Activity (AID 2283060); conditions: primary human foreskin fibroblasts; actives raise or lower the signal
# Outline: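 Primary human foreskin fibroblasts dosed with chemical; 24 h later, M-CSF quantified by ELISA; curves fitted in both directions vs DMSO negative control.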
# [3] = BSK_hDFCGF_SRB: Viability Assessment in the BioMAP Diversity Plus: hDFCGF Assay (AID 2283061); conditions: primary human foreskin fibroblasts;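 also: cells exposed to compound for 24 h before the read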
# Outline: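 Readout is SRB absorbance at 560 nm, reflecting total protein in parallel cultures of human foreskin fibroblasts harvested 24 h after chemical dosing. Activity was fitted bidirectionally relative to DMSO.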
# [4] = read-out: TIMP metallopeptidase inhibitor 1 (TIMP1), TIMP1 (gene 7076); assay: BSK_hDFCGF_TIMP1: BioMAP Diversity Plus: hDFCGF Assay for TIMP metallopeptidase inhibitor 1 (TIMP1) Biomarker Activity (AID 2283062); conditions: primary human foreskin fibroblasts; actives raise or lower the signal
# Outline: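 Human skin fibroblasts (primary), hDFCGF system; compound exposure 24 h; TIMP-1 by ELISA; bidirectional fit vs DMSO negative control; overt cytotoxicity by SRB in parallel wells.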
# [5] = read-out: Monokine induced gamma interferon (MIG), CXCL9 (gene 4283); assay: BSK_hDFCGF_MIG: BioMAP Diversity Plus: hDFCGF Assay for Monokine induced gamma interferon (MIG) Biomarker Activity (AID 2283063); conditions: primary human foreskin fibroblasts; actives raise or lower the signal
# Outline: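 Chemicals were added to primary human foreskin fibroblast cultures, which were sampled 24 h later. MIG levels were then quantified by ELISA and responses fitted in both directions relative to DMSO.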
# [6] = read-out: Matrix Metallopeptidase 1 (MMP1), MMP1 (gene 4312); assay: BSK_hDFCGF_MMP1: BioMAP Diversity Plus: hDFCGF Assay for Matrix Metallopeptidase 1 (MMP1) Biomarker Activity (AID 2283064); conditions: primary human foreskin fibroblasts; actives raise or lower the signal
# Outline: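 hDFCGF primary fibroblasts (human foreskin); chemical added; 24 h; MMP1 by ELISA; bidirectional fit vs DMSO.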
# [7] = read-out: Vascular cell adhesion molecule 1 (VCAM1), VCAM1 (gene 7412); assay: BSK_hDFCGF_VCAM1: BioMAP Diversity Plus: hDFCGF Assay for Vascular cell adhesion molecule 1 (VCAM1) Biomarker Activity (AID 2283065); conditions: primary human foreskin fibroblasts; actives raise or lower the signal;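 as to AC50: VCAM-1 protein level quantified by ELISA after 24 h chemical exposure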
# Outline: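 Human foreskin fibroblast primary cells, chemical exposure 24 h; VCAM-1 by ELISA; bidirectional fit, DMSO = negative control/baseline.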
# [8] = read-out: Plasminogen activator inhibitor-1 (PAI1), SERPINE1 (gene 5054); assay: BSK_hDFCGF_PAI1: BioMAP Diversity Plus: hDFCGF Assay for Plasminogen activator inhibitor-1 (PAI1) Biomarker Activity (AID 2283066); conditions: primary human foreskin fibroblasts; actives raise or lower the signal
# Outline: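 Primary dermal fibroblasts (human foreskin), hDFCGF system; compound 24 h; PAI-1 by ELISA; bidirectional fit vs DMSO control.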
# [9] = read-out: Intercellular Adhesion Molecule 1 (ICAM1), ICAM1 (gene 3383); assay: BSK_KF3CT_ICAM1: BioMAP Diversity Plus: KF3CT Assay for Intercellular Adhesion Molecule 1 (ICAM1) Biomarker Activity (AID 2283067); conditions: primary human keratinocytes with fibroblasts; actives raise or lower the signal
# Outline: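 ICAM-1 levels are measured by ELISA 24 h after dosing a primary human co-culture of keratinocytes and foreskin fibroblasts. Activity in either direction is fitted relative to DMSO vehicle.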
# [10] = BSK_KF3CT_SRB: Viability Assessment in the BioMAP Diversity Plus: KF3CT Assay (AID 2283069); conditions: primary human keratinocytes with fibroblasts;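 also: total protein by sulforhodamine B staining as a cytotoxicity measure; read 24 h after compound addition; fitted for both signal gain and loss against DMSO baseline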
# Outline: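 Keratinocytes co-cultured with foreskin fibroblasts (human primary); chemical added, 24 h; fix 10% TCA, stain 0.1% SRB, A560. Bidirectional fit vs DMSO.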
# [11] = read-out: Interleukin-1 alpha (IL1a), IL1A (gene 3552); assay: BSK_KF3CT_IL1a: BioMAP Diversity Plus: KF3CT Assay for Interleukin-1 alpha (IL1a) Biomarker Activity (AID 2283070); conditions: primary human keratinocytes with fibroblasts; actives raise or lower the signal
# Outline: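 Chemicals were dosed onto co-cultured human keratinocytes and foreskin fibroblasts, IL-1a was quantified by ELISA at 24 h, and activity was fitted in both directions relative to DMSO controls.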
# [12] = read-out: TIMP metallopeptidase inhibitor 2 (TIMP2), TIMP2 (gene 7077); assay: BSK_KF3CT_TIMP2: BioMAP Diversity Plus: KF3CT Assay for TIMP metallopeptidase inhibitor 2 (TIMP2) Biomarker Activity (AID 2283071); conditions: primary human keratinocytes with fibroblasts; actives raise or lower the signal
# Outline: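 Cells: human keratinocytes co-cultured with foreskin fibroblasts. Treat with chemical, 24 h. Measure TIMP-2 by ELISA; fit curves bidirectionally vs DMSO baseline.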
# [13] = read-out: Transforming growth factor beta 1 (TGFb1), TGFB1 (gene 7040); assay: BSK_KF3CT_TGFb1: BioMAP Diversity Plus: KF3CT Assay for Transforming growth factor beta 1 (TGFb1) Biomarker Activity (AID 2283072); conditions: primary human keratinocytes with fibroblasts; actives raise or lower the signal
# Outline: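 Primary human skin cells (keratinocytes, foreskin fibroblasts) were co-cultured, exposed to test chemical and sampled at 24 h. TGF-b1 levels were measured by ELISA and fitted bidirectionally relative to DMSO.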
# [14] = read-out: C-C motif chemokine 2 (Homo sapiens) (UniProt P13500); assay: BSK_KF3CT_MCP1: BioMAP Diversity Plus: KF3CT Assay for Monocyte Chemoattractant Protein 1 (MCP1/CCL2) Biomarker Activity (AID 2283073); conditions: primary human keratinocytes with fibroblasts; actives raise or lower the signal
# Outline: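 ELISA readout of MCP-1 after 24 h chemical dosing of a human skin primary co-culture of keratinocytes and foreskin fibroblasts. Activity was fitted in both directions against DMSO.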
# [15] = read-out: Matrix Metallopeptidase 9 (MMP9), MMP9 (gene 4318); assay: BSK_KF3CT_MMP9: BioMAP Diversity Plus: KF3CT Assay for Matrix Metallopeptidase 9 (MMP9) Biomarker Activity (AID 2283074); conditions: primary human keratinocytes with fibroblasts; actives raise or lower the signal;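 as to AC50: MMP9 protein level quantified by ELISA in the co-culture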
# Outline: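 Human keratinocyte/foreskin fibroblast co-culture; compound added; 24 h; MMP-9 by ELISA; bidirectional fit vs DMSO baseline.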
# [16] = read-out: urokinase plasminogen activator (uPA), PLAU (gene 5328); assay: BSK_KF3CT_uPA: BioMAP Diversity Plus: KF3CT Assay for urokinase plasminogen activator (uPA) Biomarker Activity (AID 2283075); conditions: primary human keratinocytes with fibroblasts; actives raise or lower the signal
# Outline: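 ELISA readout of uPA, analyzed for signal gain or loss relative to DMSO, from a human primary keratinocyte–foreskin fibroblast co-culture measured 24 h after chemical treatment.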
# [17] = read-out: CD40, CD40 (gene 958); assay: BSK_LPS_CD40: BioMAP Diversity Plus: LPS Assay for CD40 Biomarker Activity (AID 2283076); conditions: primary human HUVEC with PBMC; actives raise or lower the signal
# Outline: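 Cells were dosed, incubated 24 h, then assayed for CD40 by ELISA. Gain or loss of signal was analysed relative to DMSO controls. The culture paired human umbilical vein endothelium with peripheral blood mononuclear cells.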
# [18] = read-out: E-selectin (Homo sapiens) (UniProt P16581); assay: BSK_LPS_Eselectin: BioMAP Diversity Plus: LPS Assay for Eselectin Biomarker Activity (AID 2283077); conditions: primary human HUVEC with PBMC; actives raise or lower the signal
# Outline: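 Primary human vascular co-culture (endothelium plus PBMC) was dosed with chemical, then E-selectin quantified by ELISA at 24 h. Endpoint values derive from bidirectional curve fitting relative to DMSO.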
# [19] = read-out: Interleukin-8 (IL8), CXCL8 (gene 3576); assay: BSK_LPS_IL8: BioMAP Diversity Plus: LPS Assay for Interleukin-8 (IL8) Biomarker Activity (AID 2283078); conditions: primary human HUVEC with PBMC; actives raise or lower the signal
# Outline: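 Readout is IL-8 by ELISA, taken 24 h after compounds were added to LPS-stimulated endothelial/PBMC co-cultures. Both increases and decreases relative to DMSO control were scored through bidirectional fitting.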
# [20] = read-out: Interferon-gamma inducible Protein 10 (IP10), CXCL10 (gene 3627); assay: BSK_KF3CT_IP10: BioMAP Diversity Plus: KF3CT Assay for Interferon-gamma inducible Protein 10 (IP10) Biomarker Activity (AID 2283068); conditions: primary human keratinocytes with fibroblasts; actives raise or lower the signal
# Outline: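 Human keratinocyte plus foreskin fibroblast primary co-culture exposed to test chemical for 24 h; IP-10 measured by ELISA. Concentration-response fitted bidirectionally against DMSO control as baseline.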
# E-selectin (Homo sapiens), sequence (P16581 whole entry, looked up): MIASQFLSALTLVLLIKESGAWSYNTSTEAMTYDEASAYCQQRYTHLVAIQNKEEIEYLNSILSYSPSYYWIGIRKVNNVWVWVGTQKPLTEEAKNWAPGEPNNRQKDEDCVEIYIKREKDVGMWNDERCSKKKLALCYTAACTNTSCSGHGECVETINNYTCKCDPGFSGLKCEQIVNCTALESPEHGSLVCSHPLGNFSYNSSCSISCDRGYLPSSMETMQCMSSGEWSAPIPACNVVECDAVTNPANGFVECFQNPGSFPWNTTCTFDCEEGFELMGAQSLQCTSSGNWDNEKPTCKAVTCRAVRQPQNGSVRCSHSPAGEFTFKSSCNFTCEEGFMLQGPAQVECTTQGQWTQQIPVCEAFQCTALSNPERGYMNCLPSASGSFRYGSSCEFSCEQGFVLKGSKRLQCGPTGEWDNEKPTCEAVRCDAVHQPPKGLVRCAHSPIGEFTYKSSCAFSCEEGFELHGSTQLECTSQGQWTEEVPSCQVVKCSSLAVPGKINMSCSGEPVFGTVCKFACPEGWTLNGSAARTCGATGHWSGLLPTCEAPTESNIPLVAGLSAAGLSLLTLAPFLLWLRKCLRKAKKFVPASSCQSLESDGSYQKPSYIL
smiles,measurement,setting,value
CCOS(=O)(=O)OCC,outcome,[1],inactive
same,outcome,[2],inactive
same,outcome,[3],inactive
same,outcome,[4],inactive
same,outcome,[5],inactive
same,outcome,[6],inactive
same,outcome,[7],inactive
same,outcome,[8],inactive
same,outcome,[9],inactive
same,outcome,[10],inactive
same,outcome,[11],inactive
same,outcome,[12],inactive
same,outcome,[13],inactive
same,outcome,[14],inactive
same,outcome,[15],inactive
same,outcome,[16],inactive
same,outcome,[17],inactive
same,outcome,[18],inactive
same,outcome,[19],inactive
COC(=O)C(F)(F)C(F)(F)OC(F)(C(F)(F)F)C(F)(F)OC(F)=C(F)F (stereo unspecified),AC50,[1],5.81 µM (active)
same,outcome,[1],inactive
same,outcome,[2],inactive
same,outcome,[3],inactive
same,outcome,[4],inactive
same,outcome,[5],inactive
same,outcome,[6],inactive
same,AC50,[7],2.13 µM (active) and 2.85 µM (active)
same,outcome,[8],inactive
same,outcome,[20],inactive
same,outcome,[10],inactive
same,outcome,[11],inactive
same,outcome,[12],inactive
same,outcome,[14],inactive
same,outcome,[16],inactive
same,outcome,[17],inactive
same,outcome,[18],inactive
same,outcome,[19],inactive
O=P(Oc1ccccc1)(Oc1ccccc1)Oc1ccccc1,AC50,[1],14.2 µM (active)
same,AC50,[2],10.9 µM (active)
same,outcome,[3],inactive
same,outcome,[4],inactive
same,outcome,[5],inactive
same,outcome,[6],inactive
same,outcome,[7],inactive
same,outcome,[9],inactive
same,outcome,[10],inactive
same,outcome,[11],inactive
same,outcome,[12],inactive
same,outcome,[13],inactive
same,outcome,[14],inactive
same,outcome,[15],inactive
same,outcome,[16],inactive
same,AC50,[17],23.6 µM (active)
same,outcome,[18],inactive
same,AC50,[19],30.6 µM (active)
C=CC(=O)OCC(F)(F)C(F)F,AC50,[1],30 µM (active) and 39.7 µM (active)
same,AC50,[2],22.8 µM (active) and 23 µM (active)
same,outcome,[3],inactive
same,AC50,[4],30 µM (active) and 31.7 µM (active)
same,AC50,[5],36.7 µM (active) and 38.4 µM (active)
same,AC50,[6],4.6 µM (active)
same,outcome,[6],inactive
same,AC50,[7],20 µM (active) and 11.1 µM (active)
same,outcome,[9],inactive
same,outcome,[10],inactive
same,outcome,[11],inactive
same,outcome,[12],inactive
same,outcome,[14],inactive
same,outcome,[15],inactive
same,outcome,[16],inactive
same,AC50,[17],24 µM (active) and 19.9 µM (active)
same,AC50,[18],45.9 µM (active) and 47.4 µM (active)
same,AC50,[19],49 µM (active) and 30 µM (active)
CCCCCCCc1ccc(O)cc1,AC50,[1],13.5 µM (active)
same,AC50,[2],20 µM (active)
same,AC50,[3],30 µM (active)
same,AC50,[4],32.5 µM (active)
same,AC50,[5],28.5 µM (active)
same,AC50,[6],33.6 µM (active)
same,AC50,[7],20.7 µM (active)
same,AC50,[9],33.3 µM (active)
same,AC50,[20],29 µM (active)
same,AC50,[10],30.7 µM (active)
same,AC50,[11],30.4 µM (active)
same,AC50,[12],32.2 µM (active)
same,AC50,[13],31.7 µM (active)
same,AC50,[14],29.6 µM (active)
same,AC50,[15],30.5 µM (active)
same,AC50,[17],30.9 µM (active)
same,AC50,[19],35.1 µM (active)
CCOP(=S)(Oc1ccc([N+](=O)[O-])cc1)c1ccccc1 (stereo unspecified),AC50,[1],6.37 µM (active)
same,AC50,[2],7.24 µM (active)
same,outcome,[3],inactive
same,outcome,[4],inactive
same,outcome,[5],inactive
same,outcome,[6],inactive
same,AC50,[7],7.62 µM (active)
same,AC50,[8],3.35 µM (active)
same,outcome,[10],inactive
same,outcome,[11],inactive
same,outcome,[12],inactive
same,outcome,[13],inactive
same,outcome,[14],inactive
same,outcome,[16],inactive
same,outcome,[17],inactive
same,outcome,[19],inactive
